Our source for the growth values is PubChem BioAssay (NCI).

This is part of a sample that, as a whole, favours compounds with a hit. Of some 83,000 tested, about 20% had one in any assay.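 48-hour exposure, single concentration, 96-well plates; percent growth endpoint where 0 means no net growth. Active: below 10.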 Values without a mark were called inactive. Activity calls are given as the source filed them.

This test deals with TK-10 renal. Briefly: NCI-60 one-dose screen, 48 h (100 = growth as untreated, 0 = no growth, -100 = all killed). As to conditions: 10 µM. The protocol: Growth inhibition of the TK-10 human tumor cell line is measured as a screen for anti-cancer activity. Cells are grown in 96 well plates and exposed to the test compound for 48 hours. Compounds are tested at a single concentration, which is 10^-5 M for most compounds. The reported endpoint is percent growth (GI% or GIPRCNT), where numbers from 0 - 100% represent growth inhibition, and numbers from -100% - 0 represent cell death. For example, a value of 40 represents 60% growth inhibition. A value of 0 means no net growth occurred over the course of the experiment. A value of -40 indicates 40% of cells at the beginning of the experiment died by the end of the experiment. A value of -100 means all cells are dead at the end of the experiment.
NCI-60 Human Tumor Cell Lines Screen was performed using the standard one-dose NCI protocol, which is described in more detail at https://dtp.cancer.gov/discovery_development/nci-60/default.htm.
Compounds with GIPRCNT values below 10 were considered active. Activity score was based on GIPRCNT using the following formula: […]
Score is 0 for GIPRCNT values of 100 or above, 50 for GIPRCNT values of 0, and 100 for GIPRCNT values of -100.
Regarding `O=C1CC(c2cccc(-c3cccnc3)c2)=Nc2ccc(Br)cc2N1`, the growth was -9.34% (active). The value for `CCC1(C)OC(=O)NC1=O` (stereo not given) was 99.3%; that for `O=C(Nc1cccc(C(F)(F)F)c1)C(Cl)Cl` was 108%; that for `CCOc1cc(Br)c(C(C)NC(=O)c2cccc(OC)c2)cc1OCC` (stereo not given) was 77.8%.

Consider `CCc1ccc(-c2nnc(COc3ccc(-c4nc5ccc(C)cc5[nH]4)cc3OC)o2)cc1`, for which the growth was 55.1%. Regarding `N#Cc1c(-c2ccccc2)nc(SCC(=O)N2CCOCC2)[nH]c1=O`, the growth was 110%. For the compound `CCCCCN(CCCCC)C(C)C(O)c1ccc2cc(Cl)c3ccccc3c2c1` (stereo not given), the growth is 94.8%.

For `CN(C1c2ccccc2Oc2ccccc21)S(=O)(=O)c1cc(Cl)ccc1Cl`, the growth is 69%. The value for `Cc1ccc(S(=O)(=O)Nc2cccc3[nH]c(C(F)(F)F)nc23)cc1` was 36.7%; that for `Cc1cc(O)c(C2=NN(c3ccc(S(N)(=O)=O)cc3)C(c3ccc(N(C)C)cc3)C2)c(C)c1Cl` (stereo not given) was 113%; that for `COc1ccc(Cn2cc3c(c2-c2ccccc2)CC(C)(C)c2cnoc2-3)cc1` was 75%. Next, `CCCCCCCCCCCC(c1ccccc1)N(C)C` (stereo not given): 134%; `COC(=O)c1cnc2c(c1)Oc1ccc(Cl)cc1-c1cc(C)nn1-2`: 95.4%; `Cc1ccc(Cl)cc1Nc1nc(C(F)(F)F)ccc1C(=O)N/N=C/c1c(Cl)cccc1Cl`: 22.7%. The value for `COc1cc(/C=C/C(=O)c2cc(-c3ccc(C(F)(F)F)cc3)ccc2O)cc(OC)c1OC` was 98%. On to `CN(C)CCCN1c2ccccc2Sc2ccc(C(F)(F)F)cc21`, for which the growth is 25%. The value for `Cn1c(=O)c2[nH]c(C(O)c3ccc(Cl)cc3)nc2n(C)c1=O` (stereo not given) was 108%; that for `N#Cc1c2c([nH]c(=O)c1C(N)=O)CCCCC2` was 95.4%. Next, `C=C1C(=O)O[C@H]2[C@H]1CC/C(COC(=O)OCCCCCOC(=O)OC/C1=C/CC[C@@]3(C)O[C@H]3[C@H]3OC(=O)C(=C)[C@@H]3CC1)=C\CC[C@@]1(C)O[C@@H]21`: -87.6% (active); `Cc1ncc([N+](=O)[O-])n1CCOc1ccc(C(=O)/C=C/c2ccc(C(F)(F)F)cc2)cc1`: 72.4%. The value for `Cc1nn2c(/C=C3/C(=O)Nc4ccc(Cl)cc43)c(-c3ccccc3)nc2s1` was 6.61% (active); that for `CC1=CC2OC34COC3CC(OC(=O)C(F)(F)F)C4(C)C2(C)CC1` (stereo not given) was 101%. `CCOC(=S)Sc1ccc([N+](=O)[O-])cc1[N+](=O)[O-]`: the growth is 94%. With `CCOC(=O)c1c(O)c2cc(-c3ccccc3)nc(OCC)c2c(=O)n1C`, the growth is 123%.

As to `O=C(COc1ccc(Cl)cc1Cl)Oc1coc(CSc2nc3ccccc3s2)cc1=O`, the growth is 107%.

In the case of `COc1cc(Cn2c(-c3ccccc3)cc3c2-c2oncc2CC3)cc(OC)c1`, the growth was 57.4%. The value for `C[C@@H]1N=C(c2ccc(Br)cc2)Nc2nc3ccccn3c2C1=O` was 110%; that for `Nc1ccn([C@@H]2O[C@H](COP(=O)(O)O[C@@H]3C[C@H](n4cc(F)c(=O)[nH]c4=O)O[C@@H]3COP(=O)(O)O[C@@H]3C[C@H](n4cc(F)c(=O)[nH]c4=O)O[C@@H]3COP(=O)(O)O[C@@H]3C[C@H](n4cc(F)c(=O)[nH]c4=O)O[C@@H]3COP(=O)(O)O[C@@H]3C[C@H](n4cc(F)c(=O)[nH]c4=O)O[C@@H]3COP(=O)(O)O[C@@H]3C[C@H](n4cc(F)c(=O)[nH]c4=O)O[C@@H]3COP(=O)(O)O[C@@H]3C[C@H](n4cc(F)c(=O)[nH]c4=O)O[C@@H]3COP(=O)(O)O[C@@H]3C[C@H](n4cc(F)c(=O)[nH]c4=O)O[C@@H]3COP(=O)(O)O[C@@H]3C[C@H](n4cc(F)c(=O)[nH]c4=O)O[C@@H]3COP(=O)(O)O[C@@H]3C[C@H](n4cc(F)c(=O)[nH]c4=O)O[C@@H]3COP(=O)(O)O[C@@H]3C[C@H](n4cc(F)c(=O)[nH]c4=O)O[C@@H]3COP(=O)(O)OCCOCCOCCOCCOCCOCCO)[C@H](O)C2O)c(=O)n1` (stereo not given in full) was 56.3%; that for `O=c1oc2c3ccc4cnccc4c3[nH]c2c2ccccc12` was 79.3%. On to `Cn1cnc([N+](=O)[O-])c1/C=C1\Oc2ccc(Cl)cc2C1=O`, for which the growth is 98.2%.

`S=C(Cc1ccc(-c2ccccc2)cc1)N1CCOCC1`: the growth was 99.7%. Next, `CCCCCCCCCCCCCCCCCBr`: 108%. In the case of `COc1cc(-c2nc3ccccc3[nH]2)ccc1OCc1nnc(-c2ccc(Br)cc2)o1`, the growth is 130%.

Regarding `C=CCN1C(=O)/C(=C\c2ccc3c(c2)CCC3)SC1=S`, the growth is 108%. The value for `COc1ccc(/C=C2\SC(=S)N(CCCN3CCOCC3)C2=O)c(OC)c1` was 104%; that for `CCOc1nc(-c2ccccc2)cc2c(O)c(C(=O)NCCCO)[nH]c(=O)c12` was 146%; that for `CC(=O)Nc1ccc(Sc2ccc(NC(C)=O)cc2)cc1` was 92.2%.

For `C#CCn1c(-c2cccc(OCCCCl)c2)nc2c1c(=O)n(C)c(=O)n2C`, the growth was 101%. Consider `Cc1cnc(C=O)c2cccc([N+](=O)[O-])c12`, for which the growth was 108%. The value for `CC(C)C[C@H](NC(=O)Cn1ccc(Nc2ccccc2)cc1=O)B(O)O` was 13.5%.
